# SARS PLpro yeast: inhibitors of SARS-CoV papain-like protease in yeast | S. cerevisiae expressing SARS-CoV PLpro, growth rescue | Potency, µM (top dose mostly 32.9 µM), for inactives: at the top dose activity, positive = growth rescue, usual class: activators | hit rate 0.19% among 330,000; calls by dose curve; also: potency is read from the fitted curve at half-maximal effect; 0% is about no effect; nearly all actives have a fitted effect of over 55% in size
# NS1 inh: blocks influenza NS1 protein function. Potency, µM (doses to about 46.1 µM), for the others: at the top dose activity, positive = more growth. hit rate 0.4% among 270,000; calls by dose curve; also: potency is read from the fitted curve at half-maximal effect; actives are rising curves; nearly all actives have a fitted effect of over 50% in size
#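 A cell-based growth assay was used: compounds that relieve NS1-induced slow growth of budding yeast raise OD600. Assay medium was yeast nitrogen base with ammonium sulphate and -URA supplement, pH 6.0, with 2% galactose.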
# Tb PYK inh: T. brucei pyruvate kinase inhibition; Potency, µM (titrated, usually from 76.8 µM), without a hit: at the top dose activity, negative = inhibition, most hits filed as inhibitors; TbPYK enzyme, Kinase-Glo Plus ATP luminescence, 45 min; Q57TT1; hit rate 0.12% among 410,000; also: potency is read from the fitted curve at half-maximal effect; % is scaled to controls: 0 for no effect and ±100 for the full control effect; nearly all actives have a fitted effect of over 50% in size
#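 In this concentration-response screen, enzyme-free wells defined baseline while DMSO plates tracked drift. Each reaction combined TbPYK, substrate, compound and 130 uM ADP for 45 min at room temperature. Kinase-Glo Plus luminescence gave the signal.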
# CHX counter: counter-screen hit for Shiga toxin inhibitors, cycloheximide; cell reporter, cycloheximide protein synthesis inhibition counterscreen; max response, %; hit rate 12% among 300,000; in the data active = max response mostly above about 13%, no sharp cut-off; inactive = mostly below about 14%; also: read at 38.3 µM for the half of the compounds with a filed dose; 0% is about no effect
# LmPK inh: LmPK (Leishmania mexicana) enzyme inhibition; Q27686; Potency, µM (series often up to 57.5 µM), for inactives: top-dose activity change, negative = inhibition, hits mostly inhibitors; purified LmPK, Kinase-Glo ATP luminescence, 1 h; hit rate 0.37% among 290,000; AID 1721; also: potency is read from the fitted curve at half-maximal effect; % is scaled to controls: 0 for no effect and ±100 for the full control effect
# Target sequence (Q27686 whole entry, looked up): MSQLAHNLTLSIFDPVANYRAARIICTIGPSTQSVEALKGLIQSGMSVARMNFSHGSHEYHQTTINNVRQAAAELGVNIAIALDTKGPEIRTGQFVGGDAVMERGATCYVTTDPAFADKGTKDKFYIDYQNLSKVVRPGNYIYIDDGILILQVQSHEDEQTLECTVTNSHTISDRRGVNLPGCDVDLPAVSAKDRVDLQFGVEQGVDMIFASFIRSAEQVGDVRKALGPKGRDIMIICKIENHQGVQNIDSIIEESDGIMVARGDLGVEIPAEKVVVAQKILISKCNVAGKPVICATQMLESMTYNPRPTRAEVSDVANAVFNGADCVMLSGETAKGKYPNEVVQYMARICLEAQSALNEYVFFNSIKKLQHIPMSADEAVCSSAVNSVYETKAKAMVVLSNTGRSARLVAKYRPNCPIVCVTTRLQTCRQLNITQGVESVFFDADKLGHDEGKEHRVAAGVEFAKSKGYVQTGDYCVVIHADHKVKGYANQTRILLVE
#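 Kinase-Glo luminescence read after 1 h RT reaction of 0.1 nM LmPK with 0.5 mM PEP and 0.1 mM ADP. Activity scaled between uninhibited and enzyme-free controls.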
# Shiga inhibitor: Shiga toxin inhibition. AID 2315. hit rate 9.2% among 290,000. inhibition, % at 38.7 µM. Vero cells, Shiga toxin protein synthesis inhibition reporter; in the data active = inhibition mostly above about 28%, no sharp cut-off; inactive = mostly below about 43%; also: 0% is about no effect
# An asterisk follows results filed as active; u = inconclusive; x = no result given; + = active, no number; ! = not active in a repeat; [ ] = dose if it differs, or a comment. This excerpt belongs to a sample that is enriched for hits. Unless noted, calls follow the shape of the dose curve; as a rule, active = well fitted curve in the direction sought with a large enough effect; inconclusive = small, poorly fitted or top-dose-only effect, or another doubt; inactive = no such curve, though single readings can be large; an effect the other way counts as inactive or inconclusive.
SMILES,SARS PLpro yeast,NS1 inh,Tb PYK inh,CHX counter,LmPK inh,Shiga inhibitor
COc1ccc(C2CC(c3ccccc3)=NN2C(=O)CSc2ncn[nH]2)cc1 (stereo unspecified),-1%,x,1%,17*,7%,36
Cc1nc(NC(=O)CSc2nnc(-c3ccc4c(c3)OCO4)o2)c(Cl)cc1Cl,-14%,18%,0%,19*,0%,+
CC(/C=C/c1ccccc1)=N\NC(=O)CNC(=O)c1ccccc1Cl,3%,1%,-6%,10*,-3%,-12
Cc1cc(C)nc(SCc2ccc([N+](=O)[O-])cc2)n1,-1%,-4%,-2%,0,1%,9
CC(C)(C)C(=O)[C@H]1[C@H](c2ccccc2)[C@@]2(N=C(c3ccccc3)OC2=O)C2c3ccccc3C=NN21 (stereo partly specified),-10%,u,-4%,40*,-1%,26
Cc1ccc(C(=O)CC(=O)c2ccccc2C)c(O)c1,1%,-10%,-16%,20*,-1%,39
c1ccc(-c2ccn3nnnc3n2)cc1,8%,13%,-3%,36*,2%,74*
O=C(O)c1c(Cl)c(Cl)c(Cl)c(Cl)c1-c1c2cc(I)c(=O)c(I)c-2oc2c(I)c(O)c(I)cc12,x,x,u,-7,x,-9
Cc1cccc(NC(=O)CCNC(=O)c2ccc(Br)cc2)c1,-2%,8%,1%,26*,4%,82*
COC(=O)C(C)Oc1ccc(Cl)c(CN2OCC(C)(C)C2=O)c1 (stereo unspecified),x,x,1%,x,x,x
COc1ccc(CNC(=O)c2ccc(Br)cc2)cc1,-1%,-4%,x,13*,3%,63
CCc1ccc2[nH]c3nc(SCC(=O)NCC4CCCO4)nnc3c2c1 (stereo unspecified),2%,15%,-1%,-9,-5%,7
O=C(CS(=O)(=O)c1cccc2nsnc12)N1CCN(c2cccc(C(F)(F)F)c2)CC1,x,x,-2%,x,x,x
O=C(NC(=O)c1ccccc1)NC1(C(F)(F)F)OCCO1,0%,0%,x,48*,-3%,84*
CCCOc1ccc(CNC(=O)c2ccc(C)c(-n3c(C)nc4cccnc43)c2)cc1,x,x,-1%[15.4 µM],x,x,x
COc1ccccc1CN1CCC2(CCNCC2)CC1,x,x,2%,x,x,x
O=C(CSc1ccc(-c2ccc(F)cc2)nn1)NC1CCCCC1,-3%,5%,0%,-1,-3%,3
Cc1ccc(CN2CCCn3nc(C(=O)NCc4ccc(N(C)C)cc4)cc3C2=O)cc1,x,x,-5%,x,x,x
CC(=O)c1ccc(NC(=O)C2CCCO2)cc1 (stereo unspecified),4%,-23%,5%,38*,1%,x
Cc1c(NC(=S)NC(=O)c2sc3ccccc3c2Cl)cccc1C(=O)O,-3%,2%,-11%,61*,-1%,161*
O=C(NCc1cccnc1)C(=O)Nc1nc2ccccc2s1,4%,x,-2%,39*,-10%[11.5 µM],93*
O=C(/C=C/c1ccco1)NC(=S)Nc1ccccn1,-6%,-70%,0%,56*,1%,109*
COc1cccc(CNC(=O)C(CC(C)C)NS(=O)(=O)c2ccc3c(c2)oc(=O)n3C)c1 (stereo unspecified),x,x,-3%,x,x,x
O=C1CCC(=O)N1c1ccc(CSc2nc3ccccc3[nH]2)cc1,-2%,-13%,-6%,27*,-2%,87*
COc1cccc(Cn2c(=O)c(-c3cccs3)nc3cnc(Nc4cccc(OC)c4)nc32)c1,x,x,-4%,x,x,x
SMILES,SARS PLpro yeast,NS1 inh,Tb PYK inh,CHX counter,LmPK inh,Shiga inhibitor
COc1ccccc1NC(=O)[C@@H]1CCCN1S(=O)(=O)c1ccc(Cl)cc1,-13%,x,-3%,x,x,x
c1ccc(Nc2nc3ccccc3n3cnnc23)cc1,5%,-35%,-4%,10,2%,18
Cc1cccc(NC(=O)C(Cc2ccccc2)NS(=O)(=O)c2ccc3c(c2)c(=O)n(C)c(=O)n3C)c1 (stereo unspecified),x,x,0%,x,x,x
CCOc1ccc(OCc2ccc(C(=O)O)o2)cc1,2%,-6%,3%,33*,2%,60*
Cc1cccc(N2CCN(C(=O)C3CCC(=O)N(C4CC4)C3)CC2)c1C (stereo unspecified),5µM*,9%,-16%,9,-1%,8
CCc1noc(C)c1C(=O)Nc1cc(S(=O)(=O)N2CCOCC2)ccc1N1CCN(CC)CC1,9%,x,-4%,x,x,x
CC(=O)N1CCC2(CC1)CCN(c1ccc(-c3ccccc3)cc1)CC2,x,x,3%,x,x,x
O=C(N/N=C/c1c[nH]c2ccccc12)c1ccncc1,-7%,-1%,5%,-1,-1%,13
COc1ccc(NC(=O)Cc2ccc(NC(=O)N3CCCCc4ccccc43)cc2)c(OC)c1,x,x,-5%,x,x,x
CCCCCCOc1ccc(CN2CCN(C)CC2)cc1,-4%,3%,0%,41*,-2%,134*
COc1ccc(/C=N/Nc2ccccc2C(=O)O)cc1Cn1cc([N+](=O)[O-])cn1,0%,4%,2%,46*,5%,56*
O=C(O)C(=Cc1ccnc2ccccc12)C(=O)O,x,-3%,-11%,x,x,x
CCOC(=O)/C=C/C(=O)OCC(=O)Nc1cccc(Cl)c1Cl,-2%,x,0%,9,2%,2
CCn1c(-c2c[nH]c3ccccc23)n[nH]c1=S,1%,-14%,u,-3,u,-3
CC(=O)N1N=C(c2ccc(C)cc2)CC1c1ccc2c(c1)OCO2 (stereo unspecified),-2%,-6%,-1%,45*,3%,52*
O=c1[nH]c(/C=C2\C=Nc3ccccc32)c(O)n1Cc1ccccc1F,-2%,4%,0%,2,1%,40
C/C=C/C(O)c1ccc2ccccc2c1 (stereo unspecified),-5%,26%,x,20*!,4%,26*!
CCOC(=O)C(Cc1ccc(NC(C)=O)cc1)N1C(=O)c2ccccc2C1=O (stereo unspecified),-1%,x,6%,x,x,x
Cc1ccn2cc(-c3cccc(NC(=O)c4ccccc4)c3)nc2c1,3%,-9%,4%,60*,-8%,44*
Cc1ccc2nc(-c3ccc(SCC(=O)Nc4ccc5c(c4)OCCO5)nc3)[nH]c2c1,-17%,20%,4%,107*,-2%,81*
CCOC(=O)/C(C#N)=C\c1ccc(OC)c(OC)c1,1%,5%,5%,-4,0%,-4
OCCOc1ccc(C2=NCCO2)cc1,6%,-1%,1%,15*,-10%,58
CCOc1ccc(-c2cc(CCCC(=O)NCCc3cc(OC)c(OC)c(OC)c3)no2)cc1,x,x,5%,x,x,x
